This is a sample that favours compounds with a hit; in the whole collection about 4.1% have one here.
ssDAF-12 act = activates DAF-12 receptor from parasite S. stercoralis | HEK293 ssDAF-12/GRIP1 lit1-tk-luc reporter, luminescence; % of 3 µM dafachronic acid response | activation, % at 6.8 µM | actives 1% (n = 370,000) | AID 652126;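 active = activation above the mean over all tested compounds plus 3 SD, cut at about 0.9% in these data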;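 also: 0% = DMSO-only wells and 100% = 3 µM delta7-dafachronic acid wells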
hgDAF12 agonist = agonists of H. glycines DAF-12 nuclear receptor. actives 1.8% (n = 370,000). activation, % at 6.8 µM. HEK293 GAL4-hgDAF12 UAS-luciferase reporter, agonist luminescence; normalized to butyrate control;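 active = activation above a cutoff set at the mean of all screened compounds plus 3 SD, cut at about 10% in these data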;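 also: 0% = DMSO wells and 100% = sodium butyrate wells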
hcDAF12 agonist = H. contortus DAF-12 activation, primary screen; HEK293 hcDAF-12 lit1-tk-luc reporter, luminescence; 0% DMSO, 100% Δ7-dafachronic acid; activation, % at 6.8 µM; actives 1.4% (n = 370,000); AID 652067;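 active = activation above the mean of all tested compounds plus 3 SD, cut at about 5.5% in these data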;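 also: 100% = response to 3 µM Δ7-dafachronic acid high control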
DAX1 inh-1 = inhibitors of DAX1 repression of SF-1 activated StAR promoter; HEK293T StAR-luciferase reporter, SF-1/DAX-1 repression relief; inhibition, % at 6.8 µM; actives 1.1% (n = 370,000);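 active = inhibition above the mean over all tested compounds plus 3 SD, cut at about 3.6% in these data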;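 also: 0% = DAX-1 cells with DMSO and 100% = cells lacking DAX-1 with DMSO; higher inhibition means more luminescence from relief of DAX-1 repression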
DAX1 inh-2 = NR0B1 (DAX1) inhibition; P51843; HEK293 Gal4-DAX1 luciferase reporter, luminescence; actives 0.99% (n = 340,000); inhibition, % at 6.75 µM;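 active = inhibition above the mean over all tested compounds plus 3 SD, cut at about 4.2% in these data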;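 also: 0% = DAX1-transfected cells with DMSO and 100% = empty-vector control cells with DMSO; inhibition shows as a rise in luminescence from relieved DAX1 repression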
Target sequence (P51843 207-470 limits assumed): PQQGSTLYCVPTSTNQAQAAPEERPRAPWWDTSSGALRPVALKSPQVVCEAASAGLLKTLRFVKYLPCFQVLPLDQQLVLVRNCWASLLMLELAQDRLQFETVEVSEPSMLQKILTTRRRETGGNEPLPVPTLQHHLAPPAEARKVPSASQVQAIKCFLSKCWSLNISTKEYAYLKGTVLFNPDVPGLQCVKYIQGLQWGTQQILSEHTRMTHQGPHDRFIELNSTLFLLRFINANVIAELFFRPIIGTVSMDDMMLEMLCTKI
LXR ag = LXR-beta agonism as hcDAF-12 counter-screen; shares compounds with hcDAF12 agonist; HEK293 Gal4-LXR tk-luc reporter, luminescence, 24 h; normalized: DMSO 0%, positive control 100%; activation, % at 6.8 µM; 3,400 tested, under 10 active; AID 743027;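 active = mean percent activation of the reporter above a cutoff set as the average over tested compounds plus their standard deviation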
Target sequence (P55055 whole entry, looked up, the tested form may be a part): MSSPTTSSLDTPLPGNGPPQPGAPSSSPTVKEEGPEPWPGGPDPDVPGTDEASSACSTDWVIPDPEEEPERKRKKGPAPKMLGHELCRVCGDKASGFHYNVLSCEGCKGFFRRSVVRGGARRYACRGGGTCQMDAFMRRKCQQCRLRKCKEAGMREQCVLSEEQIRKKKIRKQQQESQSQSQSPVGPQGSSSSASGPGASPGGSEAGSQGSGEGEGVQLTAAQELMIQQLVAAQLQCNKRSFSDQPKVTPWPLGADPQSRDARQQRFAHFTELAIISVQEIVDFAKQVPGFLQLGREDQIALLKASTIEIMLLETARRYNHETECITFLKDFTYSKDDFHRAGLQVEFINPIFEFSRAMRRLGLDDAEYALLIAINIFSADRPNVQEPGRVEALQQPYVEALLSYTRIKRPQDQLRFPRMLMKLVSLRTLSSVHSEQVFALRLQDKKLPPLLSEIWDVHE
hcDAF12 ag = confirmation of H. contortus DAF-12 agonists; activation, % at 6.8 µM; HEK293 hcDAF-12 lit1-tk-luc reporter, luminescence; % of Δ7-dafachronic acid response; AID 743032; shares compounds with hcDAF12 agonist; actives 61% (n = 3,400);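 active = mean activation across triplicate tests above the threshold derived from the earlier primary screen, cut at about 5.5% in these data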;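 also: 0% = DMSO only wells and 100% = 3 µM Δ7-dafachronic acid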
Active calls of the source: *; . = no result given.

SMILES | ssDAF-12 act | hgDAF12 agonist | hcDAF12 agonist | DAX1 inh-1 | DAX1 inh-2 | LXR ag | hcDAF12 ag
COc1oc(-c2ccccc2C)nc1C(F)(F)F | -0.7 | 0.6 | -1.3 | -0.1 | 0.5 | . | .
CC(=O)NC(c1cccc(F)c1)c1nc(-c2cnn(C)c2)cs1 (stereo not drawn) | -1.5 | 1.2 | -1.2 | 0.6 | . | . | .
COC(=O)[C@]12C[C@H](CC(=O)N3CCN(C(=O)c4ccco4)CC3)C(=O)N(Cc3ccccc3)C1=C[C@H](COCc1ccccc1)O[C@@H]2C | -2.3 | -3.4 | -1.6 | 0.5 | . | . | .
COc1cccc2c(NCc3ccccc3)nc(-n3c(N)nc4ccccc43)nc12 | -3.3 | -17.8 | -8.3 | . | . | . | .
Clc1ccc2nc(-c3ccc(Br)s3)cn2c1 | 1.0* | 11.2* | 14.9* | 3.5 | -2.1 | 1.4 | 18.8*
Cc1ccnc(NS(=O)(=O)c2ccc(NC(=O)c3ccc(S(=O)(=O)N4CC(C)OC(C)C4)cc3)cc2)n1 (stereo not drawn) | -1.2 | 0.1 | 19.4* | 1.3 | 0.1 | -0.1 | 0.9
c1ccc(SCc2nc(-c3cccnc3)no2)cc1 | 0.5 | 8.4 | 7.3* | 0.3 | 2.4 | 1.6 | 5.8*
COc1ccc(C2Nc3ccccc3C(=O)N2c2ccc(C)cc2)cc1COc1ccccn1 (stereo not drawn) | 0.5 | 7.5 | 6.9* | 3.6* | -1.1 | 0.6 | 8.7*
O=c1oc2c(O)cccc2cc1-c1nc2ccccc2[nH]1 | 0.1 | 9.1 | 8.1* | 1.8 | -1.0 | 1.0 | 2.6
CCCn1c(/C=C/c2ccccc2)nc2ccccc21 | 0.0 | 10.9* | 6.6* | 3.6* | 1.4 | 0.8 | 7.9*
COc1ccc(Cn2cc(CN3[C@@H](CC(C)C)COc4ccc(Cl)cc4S3(=O)=O)nn2)cc1 | -0.8 | -1.6 | -1.2 | -0.2 | . | . | .
CCOC(=O)c1cn[nH]c1NC(=S)Nc1ccc(OC)cc1 | 0.3 | 9.4 | 8.0* | 1.6 | -2.0 | 1.5 | 9.3*
CCCC(=O)N/C(N)=N/c1nc2ccccc2o1 | -0.2 | 10.2 | 5.3 | 1.2 | 2.1 | . | .
O=C(NC(=S)Nc1cccc2cccnc12)c1cccs1 | -0.9 | 0.3 | 6.6* | -0.5 | -1.2 | -0.1 | 3.8
CN(CCO)c1ccc2c(c1)Oc1ccccc1CN(Cc1cn(Cc3cccc(C(F)(F)F)c3)nn1)S2(=O)=O | -1.4 | -3.5 | -2.8 | -0.9 | . | . | .
Nc1c2c(nc3ccccc13)CCCC2O (stereo not drawn) | -1.4 | -0.5 | -1.2 | -1.0 | 0.9 | . | .
Cc1ccc2c(c1)sc(=NC(=O)c1cccs1)n2C | 1.6* | 15.5* | 7.9* | 2.2 | -4.1 | 1.4 | 23.2*
COC(=O)[C@H](CC(C)C)N1Cc2nnn(CC3CCCCC3)c2-c2cc(F)ccc2S1(=O)=O | -0.9 | -5.0 | -3.6 | -0.5 | . | . | .
O=c1cc(O)nc(SCc2ccccc2)[nH]1 | -1.6 | -2.4 | 6.7* | 0.2 | 1.0 | 0.0 | 1.8
O=C(c1cc2ccccc2oc1=O)N(Cc1ccccc1)C1CCS(=O)(=O)C1 (stereo not drawn) | -0.1 | 7.6 | 4.2 | 1.8 | 0.4 | . | .
CCn1c(CNc2ccc(C(=O)O)cc2)nc2ccccc21 | -0.3 | 1.1 | 9.3* | 0.5 | 0.0 | -0.1 | 1.8
COc1ccc(-c2cn3cc(Cl)ccc3n2)cc1OC | 0.7 | 9.0 | 8.6* | 2.4 | 1.9 | 0.2 | 5.2
CCOC(=O)[C@]12CCCCC/C=C\1N(Cc1ccc(OC)cc1)C(=O)[C@H]2CC(=O)NCCC(C)C | 0.3 | -2.4 | -0.4 | 0.6 | . | . | .
Cc1ccc(N/N=C(\C#N)C(=N)N2CCCCC2)cc1 | 1.2* | 18.9* | 6.9* | 2.8 | 7.4* | 1.6 | 10.8*
CCC(=O)NNc1ncnc2ccccc12 | 0.3 | -0.6 | 6.9* | 0.1 | 1.4 | -0.1 | 4.7
SMILES | ssDAF-12 act | hgDAF12 agonist | hcDAF12 agonist | DAX1 inh-1 | DAX1 inh-2 | LXR ag | hcDAF12 ag
C#CCN(Cc1ccco1)C(=O)c1nnc2c3ccccc3n(S(=O)(=O)c3ccc(C)cc3)c2n1 | -0.2 | 2.0 | 1.2 | -0.6 | . | . | .
COc1ccccc1NC(=O)CSCc1nc2ccccc2[nH]1 | -0.6 | 1.7 | 7.0* | 0.3 | -1.3 | -0.2 | 3.6
COc1ccc(NC(=O)N2CCCCC2)cc1 | -1.4 | 2.3 | -0.9 | 0.1 | 0.1 | . | .
Cc1nc2ccc(NC(=O)c3cccnc3)cc2s1 | -2.0 | 1.9 | -0.9 | 0.7 | 1.3 | . | .
Cc1cnc(NC(=O)c2cc3c(s2)CCCC3)s1 | 0.1 | 2.8 | 9.0* | 1.9 | -2.1 | 1.6 | 7.0*
Cc1cc(Cl)ccc1OCC(=O)NCCOC(=O)Nc1sc(=S)n(C)c1C | -0.4 | 0.6 | 6.9* | -0.3 | -0.9 | -0.3 | -1.0
N#Cc1cnc(Nc2nc3ccccc3o2)nc1-c1ccccc1 | -1.0 | -0.9 | 0.1 | -0.8 | -0.7 | . | .
COc1ccc2oc(=O)c(/C(C)=N/Nc3nc(-c4cc(C)ccc4C)cs3)cc2c1 | -1.1 | -0.8 | 6.7* | -0.6 | 0.2 | -0.2 | -0.1
CCCS(=O)(=O)NC(=O)C1(C)CCN(C(=O)c2ccccc2F)C1 (stereo not drawn) | -1.2 | -0.7 | -1.1 | 0.2 | . | . | .
Cc1cc(C)c2oc(-c3ccc(C)c(NC(=S)NC(=O)c4cccs4)c3)nc2c1 | 0.7 | 6.9 | 7.7* | 0.2 | 3.5 | -0.2 | 4.0
Cc1ccc(C(=O)NC2CCCCCCC2)c(Cl)c1 | 0.3 | 6.2 | 6.9* | 1.7 | -2.9 | 1.3 | 8.8*
Cc1cccc2sc(NS(=O)(=O)c3ccccc3)nc12 | -0.1 | -0.3 | 11.7* | 0.3 | 0.5 | -0.1 | 2.3
C/C(=N\Nc1ccccc1[N+](=O)[O-])c1ccccc1O | -0.2 | 5.6 | 6.9* | 0.5 | 4.4* | 1.4 | 14.4*
Cc1ccc(-c2nnc(-c3cccc4ccccc34)o2)cc1 | 1.2* | 7.3 | 7.6* | 0.6 | -0.6 | 1.9 | 20.7*
CCCC(=O)Nc1ccc2oc(-c3ccncc3)nc2c1 | -1.3 | -0.5 | 0.0 | -0.1 | 0.8 | . | .
COc1ccc(C(=O)c2nc3c(n2O)CCCCC3)cc1 | -1.2 | 1.2 | -1.2 | 0.2 | -0.2 | . | .
NC(=O)c1sc2nc(-c3ccccc3)c3c(c2c1N)CCCC3 | -2.4 | -4.2 | -1.6 | -2.0 | -0.5 | . | .
Cc1ccc2nc(NC(=O)c3cccs3)sc2c1 | 1.1* | 11.0* | 10.2* | 2.6 | -1.8 | 1.5 | 5.9*
Cn1c(=N)n(CC(=O)c2ccc(Br)s2)c2ccccc21 | 2.8* | 11.6* | 14.5* | 3.0 | 3.8 | 1.6 | 16.3*

Source: PubChem BioAssay
